Assay results taken from PubChem BioAssay (NCI).
This is part of a sample that, as a whole, favours compounds with a hit. Of some 83,000 tested, about 20% had one in any assay.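 Compound tested at a single concentration for 48 hours in 96-well plates; a percent growth value below 10 was scored as active.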 A number with no mark means an inactive call. Activity calls are given as the source filed them.

Legend:
Experiment in all cases: NCI-60 one-dose screen, 48 h (100 = growth as untreated, 0 = no growth, -100 = all killed)
SK-MEL-2 melanoma = settings: 10 µM unless noted
EKVX NSCLC = settings: 10 µM unless noted
SN12C renal = settings: 10 µM unless noted
UO-31 renal = settings: 10 µM unless noted
TK-10 renal = settings: 10 µM unless noted
ACHN renal = settings: 10 µM unless noted
CAKI-1 renal = settings: 10 µM unless noted
A498 renal = settings: 10 µM unless noted
CCRF-CEM leukemia = settings: 10 µM unless noted
MOLT-4 leukemia = settings: 10 µM unless noted
SR leukemia = settings: 10 µM unless noted
RPMI-8226 leukemia = settings: 10 µM unless noted
OVCAR-8 ovarian = settings: 10 µM unless noted
OVCAR-5 ovarian = settings: 10 µM unless noted
OVCAR-4 ovarian = settings: 10 µM
SK-OV-3 ovarian = settings: 10 µM unless noted
IGROV1 ovarian = settings: 10 µM unless noted
OVCAR-3 ovarian = settings: 10 µM unless noted
NCI/ADR-RES ovarian = settings: 10 µM unless noted
HS 578T breast = settings: 10 µM unless noted

| Structure (SMILES) | growth (SK-MEL-2 melanoma) | growth (EKVX NSCLC) | growth (SN12C renal) | growth (UO-31 renal) | growth (TK-10 renal) | growth (ACHN renal) | growth (CAKI-1 renal) | growth (A498 renal) | growth (CCRF-CEM leukemia) | growth (MOLT-4 leukemia) | growth (SR leukemia) | growth (RPMI-8226 leukemia) | growth (OVCAR-8 ovarian) | growth (OVCAR-5 ovarian) | growth (OVCAR-4 ovarian) | growth (SK-OV-3 ovarian) [%] | growth (IGROV1 ovarian) | growth (OVCAR-3 ovarian) | growth (NCI/ADR-RES ovarian) | growth (HS 578T breast) |
| --- | --- | --- | --- | --- | --- | --- | --- | --- | --- | --- | --- | --- | --- | --- | --- | --- | --- | --- | --- | --- |
| COc1cc(C)cc2oc3oc(=O)c(C(=O)c4cc5cc(Br)ccc5o4)cc3c(=O)c12 | 114% | 100% | 97.6% | 72.7% | 121% | 95.8% | 91.8% | 92.2% | 120% | 106% | 102% | 120% | 104% | 98.9% | 110% | 114 | 92.8% | 107% | 110% | – |
| COc1cc(C)cc2oc3oc(=O)c(-c4nc5ccccc5s4)cc3c(=O)c12 | 113% | 105% | 98.4% | 74.6% | 101% | 100% | 91.8% | 85.1% | 107% | 106% | 105% | 94.1% | 86.4% | 89.7% | 96.7% | 111 | 83.2% | 85.3% | 94.4% | – |
| Cc1nn(-c2ccccc2)c(N2CCOCC2)c1-c1nc2ccc([N+](=O)[O-])cc2[nH]1 | 110% | 106% | 95.2% | 81.4% | 100% | 105% | 80% | 76.3% | 92.6% | 85.7% | 87.2% | 97.6% | 102% | 108% | 98.9% | 135 | 111% | 110% | 105% | – |
| CN(C)CCOc1ccc(/C(=C(/CCCl)c2ccccc2)c2ccccc2)cc1 | 48.5% | 30% | 23.7% | 26.5% | 49.8% | 30.1% | 30.8% | 65.7% | -6.69% (active) | -4.84% (active) | -17% (active) | -11.4% (active) | 26.7% | 47% | 32.9% | 33.6 | 30.5% | 12.9% | 14.1% | – |
| CC(C)C1=NOC(=O)C1=Cc1cn(-c2ccccc2)nc1-c1ccc(Cl)cc1 | 85.6% | 98.5% | 78.2% | 71.4% | 83.3% | 82.6% | 65.8% | 91.4% | 4.95% (active) | -4.85% (active) | -22% (active) | -28.5% (active) | 79.2% | 99.1% | 98.2% | 106 | 79.6% | 86.2% | 91.7% | 77.4% |
| CCOC(=O)COc1ccc2c(c1)O/C(=C\c1ccc(O)cc1)C2=O | 116% | 104% | 98.7% | 78.5% | 106% | 102% | 93.1% | 88.6% | 118% | 117% | 93.8% | 119% | 105% | 102% | 108% | 117 | 106% | 106% | 108% | – |
| Cc1ccc(S(=O)(=O)n2cc(C(=O)C(=O)N3CCCCC3)c3ccccc32)cc1 | 90.6% | 74.8% | 85.3% | 53.6% | 103% | 65.6% | 58.9% | 90.8% | 74.9% | 86.9% | 57.6% | 45.9% | 91.9% | 76.3% | 49.9% | 92 | 71.9% | 77% | 73.8% | – |
| COC(=O)[C@@H](NC(=O)NC(=O)NC(=O)CI)C(C)C | 87.4% | 95.7% | 90.1% | -15.4% (active) | 89.8% | 79.8% | -61.6% (active) | 87.9% | -32.9% (active) | 10.6% | -46.6% (active) | 74.5% | 90.9% | 90.9% | 72.7% | 80.9 | 101% | 7.92% (active) | 101% | 86.8% |
| CCCC[C@@H](C=O)NC(=O)[C@H](CC(C)C)NC(=O)[C@H](CC(C)C)NC(=O)OCc1ccccc1 | 13.4% | -14.2% (active) | 2.11% (active) | 23.8% | -20.2% (active) | 25.3% | 4.61% (active) | -47.6% (active) | -26.5% (active) | -11.7% (active) | -24.4% (active) | -10.2% (active) | 18.8% | -34.5% (active) | 10.8% | 38.2 | 8.93% (active) | -29.1% (active) | -2.88% (active) | – |
| CCCCCCCCCN(CCCCCCCCC)C(C)C(=O)c1ccc2cc(Br)c3ccccc3c2c1 (configuration not stated) | 125% | 72.6% | 79.8% | 47.2% | 93.7% | 85.9% | 71.5% | 96.8% | 60.6% | 86% | 7.35% (active) | 68.7% | 94% | 80.4% | 85.7% | 90.8 | 75.7% | 89.1% | 84.9% | – |
| O=C(NCCCCCCCNC(=O)OCc1ccc2c(Cl)cc(Cl)c(O)c2n1)OCc1ccc2c(Cl)cc(Cl)c(O)c2n1 | -70.6% (active) | -45.8% (active) | -76.5% (active) | -100% (active) | -80.7% (active) | -99.9% (active) | -93.4% (active) | -80.6% (active) | 4.67% (active) | -2.43% (active) | 6.26% (active) | -15.5% (active) | -8.93% (active) | -76.8% (active) | -71.9% (active) | 35 | -86.2% (active) | -87.2% (active) | -29.5% (active) | -9.29% (active) |
| COc1ccc(-c2cc(-c3ccc(Cl)cc3)nc(SCCCCCCC(=O)NO)n2)cc1 | 87.1% | 44.2% | 41.3% | 11.8% | 34.7% | 16.1% | 4.58% (active) | 52% | 3.36% (active) | 9.33% (active) | 4.61% (active) | 26.5% | 21.1% | 34.1% | 56.5% | 20.1 | 11.1% | 39% | 2.26% (active) | 55.5% |
| CSc1nc(=S)c2nc(SC)n(-c3ccccc3)c2[nH]1 | 83.1% | 105% | 96.7% | 83.9% | 96.9% | 102% | 90.9% | 86.6% | 82.5% | 107% | 104% | 90.7% | 100% | 104% | 104% | 96.4 | 101% | 105% | 101% | 92.3% |
